# NS1 inh: qHTS Assay for Inhibitors of Influenza NS1 Protein Function; Potency, µM (doses to about 46.1 µM), inactives show at the highest dose activity, positive = more growth; 0.4% of 270,000 active; AID 2326, 2010; calls by dose curve; note: potency is the fitted concentration of half-maximal effect; actives are rising curves; nearly all actives have a fitted effect of over 50% in size
#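 Read-out: OD600 growth recovery of NS1-expressing budding yeast. Cells grown overnight at 30C in -URA glucose medium, washed, resuspended and diluted 1:100 in 2% galactose assay medium, pH 6.0. Same strain lacking NS1 served as positive control.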
# Cycloheximide cs: Cycloheximide Counterscreen for Small Molecule Inhibitors of Shiga Toxin; AID 2314, 2010; 12% of 300,000 active; max response, %; cell reporter, cycloheximide protein synthesis inhibition counterscreen; in the data active = max response mostly above about 13%, no sharp cut-off; inactive = mostly below about 14%; note: read at 38.3 µM for the half of the compounds with a filed dose; 0% is about no effect
# LmPK inh: qHTS Assay for Inhibitors of Leishmania Mexicana Pyruvate Kinase (LmPK) | purified LmPK, Kinase-Glo ATP luminescence, 1 h | Potency, µM (doses to about 57.5 µM), inactives show top-dose activity change, negative = inhibition, most hits filed as inhibitors | 0.37% of 290,000 active; note: potency is the fitted concentration of half-maximal effect; % is set by controls: 0 for no effect and ±100 for the full control effect
#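 Purified LmPK (0.1 nM) with 0.5 mM PEP and 0.1 mM ADP in imidazole buffer pH 7.2 with MgCl2/KCl, 1 h at room temperature. ATP formed was read by luciferase luminescence and normalized to no-enzyme and uninhibited controls.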
# Shiga toxin inh: A qHTS for Small Molecule Inhibitors of Shiga Toxin | Vero cells, Shiga toxin protein synthesis inhibition reporter | inhibition, % at 38.7 µM | 9.2% of 290,000 active; in the data active = inhibition mostly above about 28%, no sharp cut-off; inactive = mostly below about 43%; note: 0% is about no effect
# FBPA Giardia inh: qHTS Assay for Inhibitors of Fructose-1,6-bisphosphate Aldolase from Giardia Lamblia; AID 2451, 2010; 0.71% of 290,000 active; purified Giardia FBPA; Potency, µM (top dose mostly 59.6 µM), inactives show at the highest dose activity, negative = inhibition, most hits filed as inhibitors; note: potency is the fitted concentration of half-maximal effect; % is set by controls: 0 for no effect and ±100 for the full control effect; nearly all actives have a fitted effect of over 55% in size
# Target sequence (A8B2U2 whole entry, looked up): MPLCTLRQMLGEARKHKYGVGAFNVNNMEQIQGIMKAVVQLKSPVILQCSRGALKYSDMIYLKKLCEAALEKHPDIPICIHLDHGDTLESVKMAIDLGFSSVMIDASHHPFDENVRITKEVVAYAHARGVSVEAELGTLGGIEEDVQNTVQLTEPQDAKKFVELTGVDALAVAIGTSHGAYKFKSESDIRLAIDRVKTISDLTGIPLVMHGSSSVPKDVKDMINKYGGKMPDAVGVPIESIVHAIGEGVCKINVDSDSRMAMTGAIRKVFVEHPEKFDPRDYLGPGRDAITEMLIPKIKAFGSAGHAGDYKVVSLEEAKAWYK
#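 40 nM FBPA preincubated 10 min at RT with compound (up to 57.5 uM final), then substrate plus GAPDH/TPI/NAD/arsenate coupling and diaphorase/resazurin added. Fluorescence read after 20 min at RT, 525/598 nm.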
# * hit, by the source's call; ? = inconclusive; / = no result given; + = active, no number; [ ] = dose if it differs, or a comment. Sampled rows, rich in hits. Any-hit rate of the full collection: about 14%. Unless noted, calls come from the whole dose curve; as a rule, active = well fitted curve in the direction sought with a large enough effect; inconclusive = small, poorly fitted or top-dose-only effect, or another doubt; inactive = no such curve, though single readings can be large; an effect the other way counts as inactive or inconclusive.
SMILES,NS1 inh,Cycloheximide cs,LmPK inh,Shiga toxin inh,FBPA Giardia inh
O=C(Nc1ccc2[nH]ccc2c1)c1ccc(F)cc1,2%,13*,?,16,-4%
CCOC(=O)c1cc(-c2ccc(OC)cc2)nn1-c1ccc(C(=O)O)cc1,0%,-3,-6%,-10,7%
CCN1CCN(c2cc(C)c3cc(NC(=O)c4ccc(OC)c(OC)c4)ccc3n2)CC1,4%,4,1%,-17,-5%
O=c1cc2[nH]c3ccccc3c(=O)n2nc1-c1ccccc1,-5%,25*,-10%,64,?
Cc1nc(-c2ccccc2)sc1C1(C)CC(c2ccc([N+](=O)[O-])cc2)=NO1 (stereo not drawn),0%,-3,4%,-2,-5%
Cc1ccc(SCC(=O)Nc2ccc(N3CCOCC3)cc2)cc1,1%,-1,0%,-1,1%
O=C(c1cnsn1)N1CCC(CO)(Cc2cccc(F)c2)CC1,-5%,54*,-2%,67*,3%
C=CCn1c(/N=C/c2ccc(N(C)C)cc2)nc2ccccc21,-47%,-2,-19%,-2,-2%
CCCCC[C@H](O)/C=C/C=C\C=C\C=C\[C@@H](O)[C@@H](O)CCCC(=O)O,/,/,/,/,0%
O=C(CSc1cccs1)Nc1cccc2ccccc12,-4%,50*,0%,+,4%
C/C(=N/NC(=O)c1ccoc1C)c1ccc(NC(=O)C2CCCC2)cc1,3%,58*,-10%,65*,-1%
CCOC(=O)c1ccc(Nc2ncccc2[N+](=O)[O-])cc1,0%,35*,-10%,62*,-1%
CCC(C)NC(=O)C1CCC(CNS(=O)(=O)c2ccc3c(c2)N(C(C)=O)CCO3)CC1 (stereo not drawn),3%,-8,-8%,-7,/
O=C(NC(=S)Nc1cccc(CO)c1)c1ccc(-c2ccccc2)cc1,22%,25*,-1%,64*,-9%
CCCCOc1ccc(C2=CSC3=NCCN23)cc1[N+](=O)[O-],1%,-2,0%,2,22%
O=C1C2=CC[C@H]3C(=O)N(Cc4ccc5c(c4)OCO5)C(=O)[C@@H]3[C@@H]2[C@H](O)[C@@H]2O[C@H]12,/,/,/,/,0%[12.9 µM]
CC(NS(=O)(=O)c1ccc(F)cc1)C(=O)Nc1ccc2c(c1)OCCO2 (stereo not drawn),-3%,11*,1%,21,/
COc1ccc(Nc2c(-c3ccc(C)cc3)nc3cnccn23)cc1,/,6,0%,10,-5%
CCc1nc(SCC(=O)c2ccc(Cl)s2)c2oc3ccccc3c2n1,5%,46*,3%,89*,1%
CCOc1ccc(NC(=O)CC2C(=O)N(CC)C(=S)N2NC(=O)c2ccncc2)cc1 (stereo not drawn),?,-1,1%,20,?
CC1(C)N=C(N)N=C(N)N1c1cccc(CSc2ccccc2)c1,8%,/,/,/,/
CCN1C(=NCCCCO)N[C@@H](c2ccccc2)C(C(=O)OC)=C1C,10%,-2,-6%,-2,11%
COc1ccc(OCCN2C(=O)c3ccccc3C2=O)cc1,/,29*,-18%,90*,-1%
FC(F)(F)c1cc(CN2CC[C@@]3(CCCNC3)C2)cc(C(F)(F)F)c1,/,/,/,/,-1%
Cn1c(CNC(=O)C2CCC(=O)N(CCc3cccc(F)c3)C2)nc2ccccc21 (stereo not drawn),11%,17,0%,-5,8%
SMILES,NS1 inh,Cycloheximide cs,LmPK inh,Shiga toxin inh,FBPA Giardia inh
CC(=O)Nc1ccc(NC(=O)CCn2cnnn2)cc1,/,-2,6%,11,3%
Cc1cc2ccccn2c1C(=O)c1ccccc1F,-38%,6,0%,22,0%
c1ccc(CNc2ncncc2-c2ccc3c(c2)OCO3)cc1,/,/,/,/,-19%
COc1ccc(/C=N/NC(=O)c2cc(C3CC3)[nH]n2)cc1OC,6%,11,-4%,52*,8%
COc1ccc(C(=O)NCCc2ccccc2)cc1OC,1%,28*,-4%,44*,-1%
CCN(CC)C(=S)Nc1ccc2nc3n(c(=O)c2c1)CCCCC3,/,10,3%,15,1%
COc1ccc(-c2nc(Cn3c(SCc4cccc(F)c4)nc4ccncc43)c(C)o2)cc1OC,-80%,12*,8%,8,9%
Cn1c(CN2CCOCC2)nc2cc(NC(=O)c3ccc(F)cc3)ccc21,-10%,17*,-4%,54*,-13%
O=c1c2cc([N+](=O)[O-])ccc2nc2n1CCCC2,3%,-1,1%,-5,8%
CCOC(=O)N/N=C/c1ccccc1OCc1ccc(Cl)cc1,-18%,34*,5%,50*,-1%
COc1ccc(C/C(C)=N/NC(=O)c2ccc(Cl)cc2)cc1,/,14*,4%,37*,-22%
Cc1cc(C)c(N(Cc2ccccc2)S(=O)(=O)c2ccc(OCCNC(=O)c3cc4ccccc4o3)cc2)c(C(=O)NO)c1,/,-8,/,-3,6%
Cc1ccc(S(=O)(=O)N2CCOC23CCN(C(=O)c2ccccc2Br)CC3)cc1,-1%,-1,-2%,-2,/
Clc1ccc(-c2nnc(COc3ncnc4ccccc34)o2)cc1,/,34*,1%,55*,9%
CCSc1nnc(NC(=O)c2csc(C)c2)s1,-4%,17*,-8%,49*,-6%
CN(C)C(=S)N=Nc1[nH]c2ccccc2c1O,/,39*,-21%,66*,-13%
CCCCCOC(=O)C1C(c2ccccc2)C(C(=O)O)C1c1ccccc1 (stereo not drawn),-17%,-3,2%,-2,18%
O=C(Nc1ccc2ccccc2c1)c1cccc([N+](=O)[O-])c1,0%,20*,-1%,74*,2%
Cc1ccccc1C(=O)OCc1nnc(-c2ccc(Cl)cc2)o1,/,25*,1%,45*,5%
C[C@H]1[C@H]2CC[C@H]3C4CC=C5C[C@@H](N(C)C)CC[C@]5(C)C4CC[C@]23CN1C (stereo partly drawn),/,/,/,/,5%
Cc1csc(NC(=O)[C@@H](NC(=O)c2ccccc2)C(C)C)n1,-1%,-3,-1%,15,-1%
COc1ccc2c(c1)C1=NN(/C(C)=C/C(C)=O)C(c3ccc(F)cc3)C1CC2 (stereo not drawn),-8%,31*,3%,94*,-25%
Cn1nccc1C(=O)N/N=C/c1c(O)ccc2ccccc12,-12%,28*,-5%,47*,?
Cc1ccccc1OCc1csc(N)n1,7%,16*,5%,33,-6%
Cc1nc2cc3c(cc2c(C)c1C(=O)OC(C)C)OCO3,8%,40*,1%,29*,-26%
O=C(Nc1ccnn1C1CCN(Cc2ccc(C#CCCO)cc2)CC1)c1cccc(F)c1,-4%,-3,3%,-15,/
O=C(Nc1ccc2oc(-c3cccc(F)c3)nc2c1)c1ccccc1F,3%,8,-2%,-6,5%
Cc1ccc(Cn2nc(-c3ccccc3)nc2-c2ccccc2)cc1,-1%,45*,-12%,121*,0%
COc1ccc(CNC(=O)C2CCN(S(=O)(=O)c3ccc4c(c3)N(C(C)=O)CCO4)CC2)cc1,-9%,-2,0%,22,0%

# Screening results deposited in PubChem BioAssay by National Center for Advancing Translational Sciences (NCATS).
